# Reference: the supplement of paper PMC3545927
# Some of the results follow. How many sequences the whole screen found active is unknown.
# B1: HC2437 (peptide)
# chain: CASREVPCHRAGNASASA
# B2: HC56 (peptide)
# chain: CATTPTSGSWAGNASASA
# B3: HC2458 (peptide)
# chain: CAETEVPCHRAGNASASA
# B4: FS-3089 (peptide)
# chain: CARSPRGVLRAGNASASA
# B5: FS-1973 (peptide)
# chain: CARSKRSKNQAGNASASA
# B6: FS-2183 (peptide)
# chain: CARSKRSLSCAGNASASA
# B7: FS-2820 (peptide)
# chain: CARSSKDTSTAGNASASA
# B8: FS-3178 (peptide)
# chain: CAWSKRSLSQAGNASASA
# B9: FS-1931 (peptide)
# chain: CARSKRSPGGAGNASASA
# B10: FS-3223 (peptide)
# chain: CARKNRSKNQAGNASASA
# B11: FS-1932 (peptide)
# chain: CARSPRSASTAGNASASA
# B12: HC1683 (peptide)
# chain: CAMAECSQHLAGNASASA
# Target: furin, P09958
# Sequence (P09958 whole entry): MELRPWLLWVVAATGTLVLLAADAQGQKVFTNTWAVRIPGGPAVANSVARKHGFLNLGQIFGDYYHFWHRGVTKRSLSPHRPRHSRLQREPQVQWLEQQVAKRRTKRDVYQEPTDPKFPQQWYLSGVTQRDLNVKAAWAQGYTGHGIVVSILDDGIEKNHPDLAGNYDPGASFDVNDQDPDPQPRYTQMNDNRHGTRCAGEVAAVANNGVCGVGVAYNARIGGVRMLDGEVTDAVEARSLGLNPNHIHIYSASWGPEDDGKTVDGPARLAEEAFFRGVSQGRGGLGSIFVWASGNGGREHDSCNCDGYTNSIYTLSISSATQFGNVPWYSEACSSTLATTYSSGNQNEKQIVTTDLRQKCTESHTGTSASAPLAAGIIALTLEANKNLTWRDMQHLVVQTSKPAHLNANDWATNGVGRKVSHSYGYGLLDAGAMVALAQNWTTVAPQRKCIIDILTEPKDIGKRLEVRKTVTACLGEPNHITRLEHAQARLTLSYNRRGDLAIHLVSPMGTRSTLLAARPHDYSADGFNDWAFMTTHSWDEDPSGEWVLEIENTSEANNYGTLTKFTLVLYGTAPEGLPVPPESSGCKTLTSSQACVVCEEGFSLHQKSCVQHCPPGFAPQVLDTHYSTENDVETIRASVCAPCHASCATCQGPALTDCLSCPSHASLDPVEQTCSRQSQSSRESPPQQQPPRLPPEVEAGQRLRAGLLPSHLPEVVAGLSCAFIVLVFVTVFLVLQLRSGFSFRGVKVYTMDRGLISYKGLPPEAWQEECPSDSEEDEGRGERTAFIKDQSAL
# Assay: furin cleavage Z-score vs untreated control; higher = more cleavage, active = 3.5 or more, inactive = 1 or less, 8 variable residues between constant flanks
# Method in brief: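 Sequencing of released DNA, tagged with adapters by PCR, gave read counts used as abundance. That DNA was freed when purified furin cut N-terminally bead-bound 8-mer peptides fused to a cDNA oligonucleotide, in 0.01 ml reactions at 1:10 enzyme:substrate in 50 mM HEPES pH 7.5 with CaCl2 and NaCl, lasting 7.5, 15 or 30 min. The cleavage Z-score was the lowess-adjusted log count versus furin-free reactions, scaled by median absolute deviation.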
Sequence,furin cleavage Z-score (7.5 min),furin cleavage Z-score (15 min),furin cleavage Z-score (30 min)
B1,0.554 (inactive),0.537 (inactive),0.935 (inactive)
B2,-1.1 (inactive),-0.337 (inactive),-0.847 (inactive)
B3,0.00837 (inactive),0.231 (inactive),0.879 (inactive)
B4,-0.934 (inactive),-0.739 (inactive),-0.752 (inactive)
B5,5.82 (active),7.57 (active),6.19 (active)
B6,1.81,2.42,5.07 (active)
B7,-0.514 (inactive),-1.51 (inactive),-0.361 (inactive)
B8,0.451 (inactive),1.67,2.52
B9,9.79 (active),8.88 (active),8.01 (active)
B10,0.698 (inactive),-0.524 (inactive),0.1 (inactive)
B11,4.66 (active),5.46 (active),7.33 (active)
B12,0.693 (inactive),-0.153 (inactive),0.354 (inactive)
